Experimental data: paper PMC9911399, “Two distinct binding modes provide the RNA-binding protein RbFox with extraordinary sequence specificity”
Numbering of substitutions follows the chain as printed; changes in the protein carry UniProt numbers. In all, about 16,000 sequences were measured (“ka relative to ugcaugu”: median about 0.0091, highest 2% from about 0.032 on). Shown is part of a subset that was picked to be rich in the highest values.

T1: RBFOX1 RRM (Homo sapiens, UniProt Q9NWB1 109-208)
T1 sequence: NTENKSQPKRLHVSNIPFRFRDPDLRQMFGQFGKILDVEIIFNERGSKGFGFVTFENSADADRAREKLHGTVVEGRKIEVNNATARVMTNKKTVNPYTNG

B1: GUGUAAG (DNA:RNA)
RNA: GGGAGACCGGAAUUCAGAUUGUCCGUGUAAGUUAAAUCCCGUCGUAGCCACCA
DNA 1: CAATCTGAATTCCGGTCTCCC
DNA 2: TGGTGGCTACGACGGGATT
B2: UAGUACG (DNA:RNA)
RNA: B1 RNA with G25U, U26A, A30C
DNA 1: CAATCTGAATTCCGGTCTCCC
DNA 2: TGGTGGCTACGACGGGATT
B3: CAGUGCA (DNA:RNA)
RNA: B1 RNA with G25C, U26A, A29G, A30C, G31A
DNA 1: CAATCTGAATTCCGGTCTCCC
DNA 2: TGGTGGCTACGACGGGATT
B4: GCCCCCA (DNA:RNA)
RNA: B1 RNA with U26C, G27C, U28C, A29C, A30C, G31A
DNA 1: CAATCTGAATTCCGGTCTCCC
DNA 2: TGGTGGCTACGACGGGATT
B5: UAGUAAA (DNA:RNA)
RNA: B1 RNA with G25U, U26A, G31A
DNA 1: CAATCTGAATTCCGGTCTCCC
DNA 2: TGGTGGCTACGACGGGATT
B6: GAUAUAC (DNA:RNA)
RNA: B1 RNA with U26A, G27U, U28A, A29U, G31C
DNA 1: CAATCTGAATTCCGGTCTCCC
DNA 2: TGGTGGCTACGACGGGATT
B7: AGUAAAU (DNA:RNA)
RNA: B1 RNA with G25A, U26G, G27U, U28A, G31U
DNA 1: CAATCTGAATTCCGGTCTCCC
DNA 2: TGGTGGCTACGACGGGATT
B8: GCCAUGG (DNA:RNA)
RNA: B1 RNA with U26C, G27C, U28A, A29U, A30G
DNA 1: CAATCTGAATTCCGGTCTCCC
DNA 2: TGGTGGCTACGACGGGATT
B9: GCAUUGG (DNA:RNA)
RNA: B1 RNA with U26C, G27A, A29U, A30G
DNA 1: CAATCTGAATTCCGGTCTCCC
DNA 2: TGGTGGCTACGACGGGATT
B10: CGCAUGG (DNA:RNA)
RNA: B1 RNA with G25C, U26G, G27C, U28A, A29U, A30G
DNA 1: CAATCTGAATTCCGGTCTCCC
DNA 2: TGGTGGCTACGACGGGATT
B11: CUUGGUG (DNA:RNA)
RNA: B1 RNA with G25C, G27U, U28G, A29G, A30U
DNA 1: CAATCTGAATTCCGGTCTCCC
DNA 2: TGGTGGCTACGACGGGATT
B12: AGGGUAG (DNA:RNA)
RNA: B1 RNA with G25A, U26G, U28G, A29U
DNA 1: CAATCTGAATTCCGGTCTCCC
DNA 2: TGGTGGCTACGACGGGATT
B13: GGGGCUC (DNA:RNA)
RNA: B1 RNA with U26G, U28G, A29C, A30U, G31C
DNA 1: CAATCTGAATTCCGGTCTCCC
DNA 2: TGGTGGCTACGACGGGATT
B14: GGGGCUG (DNA:RNA)
RNA: B1 RNA with U26G, U28G, A29C, A30U
DNA 1: CAATCTGAATTCCGGTCTCCC
DNA 2: TGGTGGCTACGACGGGATT
B15: CGGGGGC (DNA:RNA)
RNA: B1 RNA with G25C, U26G, U28G, A29G, A30G, G31C
DNA 1: CAATCTGAATTCCGGTCTCCC
DNA 2: TGGTGGCTACGACGGGATT
B16: CGGGCUG (DNA:RNA)
RNA: B1 RNA with G25C, U26G, U28G, A29C, A30U
DNA 1: CAATCTGAATTCCGGTCTCCC
DNA 2: TGGTGGCTACGACGGGATT
B17: ACCGGGC (DNA:RNA)
RNA: GGGAGACCGGAAUUCAGAUUGUCCACCGGGCUUAAAUCCCGUCGUAGCCACCA
DNA 1: CAATCTGAATTCCGGTCTCCC
DNA 2: TGGTGGCTACGACGGGATT
B18: GGGCUGU (DNA:RNA)
RNA: B1 RNA with U26G, U28C, A29U, A30G, G31U
DNA 1: CAATCTGAATTCCGGTCTCCC
DNA 2: TGGTGGCTACGACGGGATT
B19: CCCGGGC (DNA:RNA)
RNA: B17 RNA with A25C
DNA 1: CAATCTGAATTCCGGTCTCCC
DNA 2: TGGTGGCTACGACGGGATT
B20: GGGCUCU (DNA:RNA)
RNA: B1 RNA with U26G, U28C, A29U, A30C, G31U
DNA 1: CAATCTGAATTCCGGTCTCCC
DNA 2: TGGTGGCTACGACGGGATT
B21: CGGGCUC (DNA:RNA)
RNA: B17 RNA with A25C, C26G, C27G, G29C, G30U
DNA 1: CAATCTGAATTCCGGTCTCCC
DNA 2: TGGTGGCTACGACGGGATT
B22: UUUCUAU (DNA:RNA)
RNA: B1 RNA with G25U, G27U, U28C, A29U, G31U
DNA 1: CAATCTGAATTCCGGTCTCCC
DNA 2: TGGTGGCTACGACGGGATT
B23: UGCAUCU (DNA:RNA)
RNA: B17 RNA with A25U, C26G, G28A, G29U, G30C, C31U
DNA 1: CAATCTGAATTCCGGTCTCCC
DNA 2: TGGTGGCTACGACGGGATT
B24: AUCCGAU (DNA:RNA)
RNA: B17 RNA with C26U, G28C, G30A, C31U
DNA 1: CAATCTGAATTCCGGTCTCCC
DNA 2: TGGTGGCTACGACGGGATT
B25: ACAACUC (DNA:RNA)
RNA: B17 RNA with C27A, G28A, G29C, G30U
DNA 1: CAATCTGAATTCCGGTCTCCC
DNA 2: TGGTGGCTACGACGGGATT
B26: GCCAUCC (DNA:RNA)
RNA: B17 RNA with A25G, G28A, G29U, G30C
DNA 1: CAATCTGAATTCCGGTCTCCC
DNA 2: TGGTGGCTACGACGGGATT
B27: CGCUAUU (DNA:RNA)
RNA: B1 RNA with G25C, U26G, G27C, A30U, G31U
DNA 1: CAATCTGAATTCCGGTCTCCC
DNA 2: TGGTGGCTACGACGGGATT
B28: UAGAUGA (DNA:RNA)
RNA: B17 RNA with A25U, C26A, C27G, G28A, G29U, C31A
DNA 1: CAATCTGAATTCCGGTCTCCC
DNA 2: TGGTGGCTACGACGGGATT
B29: CUGGUUC (DNA:RNA)
RNA: B17 RNA with A25C, C26U, C27G, G29U, G30U
DNA 1: CAATCTGAATTCCGGTCTCCC
DNA 2: TGGTGGCTACGACGGGATT
B30: UGUUGGG (DNA:RNA)
RNA: B17 RNA with A25U, C26G, C27U, G28U, C31G
DNA 1: CAATCTGAATTCCGGTCTCCC
DNA 2: TGGTGGCTACGACGGGATT
B31: UGGGGGG (DNA:RNA)
RNA: B17 RNA with A25U, C26G, C27G, C31G
DNA 1: CAATCTGAATTCCGGTCTCCC
DNA 2: TGGTGGCTACGACGGGATT
B32: UCCUGGG (DNA:RNA)
RNA: B17 RNA with A25U, G28U, C31G
DNA 1: CAATCTGAATTCCGGTCTCCC
DNA 2: TGGTGGCTACGACGGGATT
B33: UGCUGGG (DNA:RNA)
RNA: B17 RNA with A25U, C26G, G28U, C31G
DNA 1: CAATCTGAATTCCGGTCTCCC
DNA 2: TGGTGGCTACGACGGGATT
B34: UGGGUUU (DNA:RNA)
RNA: B17 RNA with A25U, C26G, C27G, G29U, G30U, C31U
DNA 1: CAATCTGAATTCCGGTCTCCC
DNA 2: TGGTGGCTACGACGGGATT
B35: UGGUUCU (DNA:RNA)
RNA: B1 RNA with G25U, U26G, A29U, A30C, G31U
DNA 1: CAATCTGAATTCCGGTCTCCC
DNA 2: TGGTGGCTACGACGGGATT
B36: UGGGUUC (DNA:RNA)
RNA: B17 RNA with A25U, C26G, C27G, G29U, G30U
DNA 1: CAATCTGAATTCCGGTCTCCC
DNA 2: TGGTGGCTACGACGGGATT
B37: UGGUUUU (DNA:RNA)
RNA: B1 RNA with G25U, U26G, A29U, A30U, G31U
DNA 1: CAATCTGAATTCCGGTCTCCC
DNA 2: TGGTGGCTACGACGGGATT
B38: CCCCUGG (DNA:RNA)
RNA: B17 RNA with A25C, G28C, G29U, C31G
DNA 1: CAATCTGAATTCCGGTCTCCC
DNA 2: TGGTGGCTACGACGGGATT
B39: UGGGUUG (DNA:RNA)
RNA: B1 RNA with G25U, U26G, U28G, A29U, A30U
DNA 1: CAATCTGAATTCCGGTCTCCC
DNA 2: TGGTGGCTACGACGGGATT
B40: CUGGGUU (DNA:RNA)
RNA: B17 RNA with A25C, C26U, C27G, G30U, C31U
DNA 1: CAATCTGAATTCCGGTCTCCC
DNA 2: TGGTGGCTACGACGGGATT

biological target: T1, RBFOX1 RRM; test: EMSA; HiTS-Eq, 1 nM pool, 10 min; buffer printed only for the single-RNA assays: 10 mM Tris pH 7.5, 150 mM NaCl, 3.4 mM EDTA, 0.001% NP-40, 30 C; conditions: tags: His6 N-terminal (pET28a); label: 5' 32P
In short: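 Purified RbFox RRM (wild type or mutant) was equilibrated for 10 min in 50 µL with 1 nM of a 5′-radiolabelled pool of RNA with 7 randomized nucleotides, its flanks annealed to DNA oligonucleotides, across increasing protein concentrations. Free RNA was separated by 8% native PAGE, excised, reverse-transcribed, PCR-barcoded and sequenced on an Illumina HiSeq 2500. Relative association constants came from read-count changes of each variant against the control reaction, normalised to the cognate motif.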

Binder	binding signal
B1	0.0113 KA relative to UGCAUGU
B2	0.0135 KA relative to UGCAUGU
B3	0.0149 KA relative to UGCAUGU
B4	0.00457 KA relative to UGCAUGU
B5	0.00712 KA relative to UGCAUGU
B6	0.00528 KA relative to UGCAUGU
B7	0.00281 KA relative to UGCAUGU
B8	0.0159 KA relative to UGCAUGU
B9	0.0185 KA relative to UGCAUGU
B10	0.582 KA relative to UGCAUGU
B11	0.0206 KA relative to UGCAUGU
B12	0.0176 KA relative to UGCAUGU
B13	0.0466 KA relative to UGCAUGU
B14	0.0461 KA relative to UGCAUGU
B15	0.0168 KA relative to UGCAUGU
B16	0.0324 KA relative to UGCAUGU
B17	0.0122 KA relative to UGCAUGU
B18	0.0234 KA relative to UGCAUGU
B19	0.00898 KA relative to UGCAUGU
B20	0.0214 KA relative to UGCAUGU

Binder	binding signal
B21	0.0209 KA relative to UGCAUGU
B22	0.00863 KA relative to UGCAUGU
B23	0.0208 KA relative to UGCAUGU
B24	0.00393 KA relative to UGCAUGU
B25	0.00147 KA relative to UGCAUGU
B26	0.00701 KA relative to UGCAUGU
B27	0.00582 KA relative to UGCAUGU
B28	0.0121 KA relative to UGCAUGU
B29	0.0321 KA relative to UGCAUGU
B30	0.00877 KA relative to UGCAUGU
B31	0.0192 KA relative to UGCAUGU
B32	0.00619 KA relative to UGCAUGU
B33	0.0153 KA relative to UGCAUGU
B34	0.0379 KA relative to UGCAUGU
B35	0.019 KA relative to UGCAUGU
B36	0.0352 KA relative to UGCAUGU
B37	0.0278 KA relative to UGCAUGU
B38	0.0109 KA relative to UGCAUGU
B39	0.0558 KA relative to UGCAUGU
B40	0.0262 KA relative to UGCAUGU
